“And” between values parts separate entries of the source, which are not always exact repeats. Equal entries are not always repeated. Results filed as inconclusive are left out. The source made the active and inactive calls. Unless noted, calls follow the shape of the dose curve; as a rule, active = well fitted curve in the direction sought with a large enough effect; inconclusive = small, poorly fitted or top-dose-only effect, or another doubt; inactive = no such curve, though single readings can be large; an effect the other way counts as inactive or inconclusive.
What was measured:
[1] = Cell Viability - SK-N-SH (AID 435; calls by dose curve;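 also: potency is read from the fitted curve at half-maximal effect; compound exposure lasted 40 h at 37 °C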); conditions: SK-N-SH neuroblastoma cell viability qHTS
How it was run: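 Human neuroblastoma line, 40 h exposure at 37 °C, ATP quantified via luciferase luminescence; DMSO and 100 uM tamoxifen define 0 and 100% inhibition for AC50 fitting.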

[2] = Cell Viability - N2a (AID 540); conditions: N2a mouse neuroblastoma cell viability; at 92.2 µM (top of the series);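 also: cells exposed to compound for 40 h at 37 °C; plate controls were DMSO alone for no effect and tamoxifen control for full effect; nearly all actives have a fitted effect of over 45% in size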
How it was run: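 First, 1500 N2a cells per well incubate 5 hr at 37 °C; next, compounds are added and incubated 40 hr at 37 °C; finally CellTiter-Glo is added and luminescence read after 20 min, with AC50 derived by Hill modeling.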

[3] = Cell Viability - SH-SY5Y (AID 544); conditions: SH-SY5Y neuroblastoma cell viability; viability change, negative = cytotoxic: at 92.2 µM (top of the series);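 also: cells exposed to compound for 40 hours; nearly all actives have a fitted effect of over 55% in size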
How it was run: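 Cytotoxicity is scored as a concentration-dependent fall in intracellular ATP in human SH-SY5Y cells treated 40 hr in complete culture medium. Potency is expressed as AC50 from a Hill equation fit.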

[4] = Cellular Toxicity (caspase-3) HepG2 (AID 654); conditions: HepG2 caspase-3 activation, luminescence, 0% = DMSO only, 100% = tamoxifen; series mostly up to 92.2 µM;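 also: cells exposed to compound for 16 hours before reading; 0% = DMSO alone and 100% = caspase signal from 100 µM tamoxifen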
How it was run: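 qHTS, HepG2, 1500 cells/well, complete medium; cpd 16 h 37 °C; Caspase-Glo 3/7, 20 min RT; lum. Norm: DMSO vs 100 uM tamoxifen; AC50 Hill fit.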

[5] = Cellular Toxicity (caspase-3) Hek293 (AID 664); conditions: HEK293 caspase-3 activation, DMSO = 0%, 100 µM tamoxifen = 100%; series mostly up to 92.2 µM;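 also: cells exposed to compound for 16 h at 37 °C before readout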
How it was run: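 Activation of caspase-3/7 is measured as increased luminescence from cleaved peptide-aminoluciferin substrate in HEK293 cells treated 16 hours at 37 °C. AC50 values come from Hill-equation fits of concentration-response data.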

[6] = Cellular Toxicity (caspase-3) NIH 3T3 (AID 666); conditions: NIH 3T3 caspase-3 activation, apoptosis/toxicity, 0% DMSO, 100% is 100 µM tamoxifen; series mostly up to 92.2 µM;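 also: caspase signal read after 16 h compound exposure; 0% = DMSO basal and 100% = 100 µM tamoxifen stimulation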
How it was run: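 Concentration-response qHTS in NIH 3T3 mouse fibroblasts scores caspase-3/7 activation as rising luminescence after 16 hr compound exposure. Signals are scaled between DMSO-only and 100 uM tamoxifen.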

[7] = Cell Viability - LYMP1-002 - Assay at 16 hr (AID 948); conditions: LYMP1-002 lymphoblastoid cell viability; series mostly up to 92.2 µM;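 also: 0% = DMSO alone and full effect = 92 µM tetraoctylammonium bromide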
How it was run: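 In this qHTS, lymphoblastoid LYMP1-002 cells (human) receive compounds for 16 hr at 37 C. Viability is taken from CellTiter-Glo ATP luminescence, and AC50 derives from standard Hill fits.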

[8] = MultiTox-Fluor Cytotoxicity Assay - LYMP1-002 - Live Cells (AID 955); conditions: LYMP1-002 lymphoblastoid live-cell protease fluorescence viability; series mostly up to 46.1 µM;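 also: cells exposed to compound for 16 hours; % is scaled to controls: 0 for no effect and ±100 for the full control effect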
How it was run: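 Cytotoxicity in the human lymphoblastoid line LYMP1-002 is measured as loss of live-cell protease activity after 16 h treatment in complete culture medium. AC50 is derived from Hill-equation fits of qHTS concentration-response data.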

[9] = MultiTox-Fluor Cytotoxicity Assay - LYMP1-003 - Live Cells (AID 962); conditions: LYMP1-003 lymphoblastoid cells, MultiTox-Fluor live-cell protease fluorescence; series mostly up to 92.2 µM;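 also: cells exposed to compound for 16 hours at 37 °C; 0% = DMSO only and full loss = 92 µM tetraoctylammonium bromide; cytotoxic hits lower the live-cell protease signal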
How it was run: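 Cells plated at 2500 per well and incubated 5 hr; compounds added and incubated 16 hr at 37 C; MultiTox-Fluor reagent added for 60 min at room temperature; fluorescence of liberated AFC measured at 405/510 nm.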

[10] = Cell Viability - LYMP1-003 - Assay at 24 hr (AID 963); conditions: LYMP1-003 lymphoblastoid cell viability; series mostly up to 92.2 µM;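 also: plate controls were DMSO only for no effect and tetraoctylammonium bromide positive control for full effect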
How it was run: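 Acute toxicity in LYMP1-003 lymphoblastoid cells: 24 hr compound treatment at 37 C, ATP measured with CellTiter-Glo after 30 min at room temperature. AC50 derived by fitting the Hill equation to qHTS titrations.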

[11] = Cell Viability - LYMP2-015 (AID 971); conditions: LYMP2-015 lymphoblastoid cell viability; series mostly up to 92.2 µM;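 also: cells exposed to compound for 24 h; 0% = DMSO only and full effect = 92 µM tetraoctylammonium bromide; nearly all actives have a fitted effect of over 55% in size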
How it was run: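 Acute toxicity was scored as a concentration-dependent drop in intracellular ATP in lymphoblastoid cells after 24 hr compound exposure in complete medium. Detection used CellTiter-Glo luciferase luminescence.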

[12] = Cell Viability - LYMP2-025 (AID 976); conditions: LYMP2-025 lymphoblastoid cell viability; series mostly up to 92.2 µM;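 also: cells exposed to compound for 24 h at 37 °C; plate controls were DMSO only for no effect and tetraoctylammonium bromide control for full effect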
How it was run: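 In qHTS format, LYMP2-025 lymphoblastoid cells in complete culture medium received compound for 24 hr; ATP-based CellTiter-Glo signal gave viability, with AC50 derived by Hill equation.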

[13] = Cell Viability - LYMP2-002 (AID 977); conditions: LYMP2-002 lymphoblastoid cell viability, qHTS; series mostly up to 92.2 µM;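 also: compound exposure lasted 24 h at 37 °C; plate controls were DMSO only for no effect and 92 µM tetraoctylammonium bromide for full effect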
How it was run: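 Cytotoxicity is scored as concentration-dependent loss of cellular ATP in a human lymphoblastoid line after 24 hr compound treatment at 37 C. AC50 is obtained by modelling concentration-response data with the Hill equation.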

[14] = Cell Viability - LYMP2-006 (AID 978); conditions: LYMP2-006 lymphoblastoid cell viability, qHTS; series mostly up to 92.2 µM;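 also: cells exposed to compound for 24 hours; % is scaled to controls: 0 for no effect and ±100 for the full control effect; nearly all actives have a fitted effect of over 60% in size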
How it was run: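 In this cytotoxicity screen, the human lymphoblastoid line grew in complete medium with test compounds for 24 hr at 37 C. Cellular ATP served as the viability signal.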

[15] = Cell Viability - LYMP2-008 (AID 980); conditions: LYMP2-008 lymphoblastoid cell viability, qHTS; series mostly up to 92.2 µM;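 also: cells exposed to compound for 24 h at 37 °C; % is scaled to controls: 0 for no effect and ±100 for the full control effect; nearly all actives have a fitted effect of over 60% in size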
How it was run: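 Acute cytotoxicity is scored as concentration-dependent loss of cellular ATP in a human lymphoblastoid line after 24 hr treatment at 37 C. ATP is quantified by luciferase luminescence.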

[16] = Cell Viability - LYMP1-002 - Assay at 24 hr (AID 993); conditions: LYMP1-002 lymphoblastoid cells viability; series mostly up to 92.2 µM; also: % is scaled to controls: 0 for no effect and ±100 for the full control effect
How it was run: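 qHTS, LYMP1-002 lymphoblastoid, 24 h cpd, 37 C, CellTiter-Glo ATP luminescence; AC50 via Hill eq.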

[17] = Cell Viability - LYMP1-002 - Assay at 40 hr (AID 994); conditions: LYMP1-002 lymphoblastoid cell viability; series mostly up to 92.2 µM;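 also: 0% = DMSO only and full inhibition = 92 µM tetraoctylammonium bromide; nearly all actives have a fitted effect of over 60% in size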
How it was run: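 Viability in the human lymphoblastoid line was measured as intracellular ATP via CellTiter-Glo after 40 hr compound exposure. Tetraoctylammonium bromide served as positive control.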

[18] = qHTS assay for small molecule antagonists of retinoid X receptor alpha signaling (AID 588546; active = well fitted inhibition curve with a large enough effect in the signal ratio, with a control signal flat, not every such curve was filed as active; the % refers to the signal ratio;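 also: cells stimulated with 9-cis-retinoic acid as agonist; % is scaled to controls: 0 for no effect and ±100 for the full control effect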); conditions: HEK293T RXRa-UAS-bla, beta-lactamase ratio, antagonist mode; measured here: W530 green channel, cytotoxicity proxy
How it was run: (§1)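 Beta-lactamase reporter inhibition, read as CCF4 fluorescence ratio (ex 405, em 460/530 nm) after 2 h at RT. HEK293T UAS-bla cells, 2500/well, were stimulated with 9-cis-RA at 500 or 100 nM final alongside test compound for 18 h at 37 C.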

[19] = target: Retinoic acid receptor RXR-alpha (Homo sapiens) (UniProt P19793); assay: as above; conditions: HEK293T RXRa-UAS-bla, beta-lactamase ratio, antagonist mode
Retinoic acid receptor RXR-alpha (Homo sapiens), sequence (P19793 whole entry, looked up): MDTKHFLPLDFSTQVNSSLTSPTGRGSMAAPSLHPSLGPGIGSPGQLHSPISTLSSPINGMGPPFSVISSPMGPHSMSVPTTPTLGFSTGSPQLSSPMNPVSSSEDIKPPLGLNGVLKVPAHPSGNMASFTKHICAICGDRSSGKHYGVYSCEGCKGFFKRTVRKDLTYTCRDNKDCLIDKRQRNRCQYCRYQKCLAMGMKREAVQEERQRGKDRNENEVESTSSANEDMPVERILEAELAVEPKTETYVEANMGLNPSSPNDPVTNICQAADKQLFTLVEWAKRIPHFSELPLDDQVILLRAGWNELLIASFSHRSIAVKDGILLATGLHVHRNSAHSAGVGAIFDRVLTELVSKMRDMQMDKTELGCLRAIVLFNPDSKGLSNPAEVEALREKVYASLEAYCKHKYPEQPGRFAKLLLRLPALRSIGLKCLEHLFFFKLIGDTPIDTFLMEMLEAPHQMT
How it was run: as §1

[20] = qHTS assay for small molecule agonists of the antioxidant response element (ARE) signaling pathway measured by Nrf2-dependant transcriptional activity (AID 720636; active = well fitted curve in the direction sought with a large enough effect in the repeat runs; an effect the other way counts as inactive or inconclusive;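 also: HepG2 cells with an ARE-driven luciferase reporter; % of control where 0% means no effect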); conditions: ARE-luc HepG2, Nrf2 luciferase reporter, 16 h; series mostly up to 92.4 µM
How it was run: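 Cells: ARE-luc HepG2 with Nrf2-responsive luciferase. Medium contained 1% dialyzed FBS. Compound exposure lasted 16 hr at 37 C and 5% CO2, followed by ONE-Glo luciferase detection.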

Nc1c(Cl)c(Cl)nc(C(=O)O)c1Cl
15% and 5.55% and 11.1%: max response [18]
inactive: Potency [1] > 92 µM | activity change, negative = cytotoxicity [2] -4.43% | Potency [3] | outcome [4] | outcome [5] | outcome [6] | Potency [7] | outcome [8] | Potency [9] | Potency [10] | Potency [11] | Potency [12] | Potency [13] | Potency [14] | Potency [15] | Potency [16] | Potency [17] | max response [19] -3.97% and -1.67% and -10.4% | outcome [20]

CCOP(=S)(OCC)Oc1ccc([N+](=O)[O-])cc1
14.9% and 8.35%: max response [18]
inactive: Potency [1] > 92 µM | Potency [3] | outcome [4] | outcome [5] | outcome [6] | Potency [7] | outcome [8] | Potency [9] | Potency [10] | Potency [11] | Potency [12] | Potency [13] | Potency [14] | Potency [15] | Potency [16] | Potency [17] | max response [19] 10.9% and -20.1% | outcome [20]

COc1ccc(C=O)cc1OC
inactive: Potency [1] > 92 µM | activity change, negative = cytotoxicity [2] -19.3% | Potency [3] | outcome [4] | outcome [5] | outcome [6] | Potency [7] | outcome [8] | Potency [9] | Potency [10] | Potency [11] | Potency [12] | Potency [13] | Potency [14] | Potency [15] | Potency [16] | Potency [17] | max response [19] -9.7% and -21.1% | outcome [20]
-5.56% and -4.77%: max response [18]

S=C=Nc1cccc2ccccc12
-0.704%: max response [18]
inactive: Potency [1] > 92 µM | activity change, negative = cytotoxicity [2] 6.83% | Potency [3] | outcome [4] | outcome [5] | outcome [6] | Potency [7] | outcome [8] | Potency [9] | Potency [10] | Potency [11] | Potency [12] | Potency [13] | Potency [14] | Potency [15] | Potency [16] | Potency [17] | max response [19] 3.59% | outcome [20]

N#CCCCl
inactive: Potency [1] > 92 µM | activity change, negative = cytotoxicity [2] -2.76% and -3.85% | Potency [3] | outcome [4] | outcome [5] | outcome [6] | Potency [7] | outcome [8] | Potency [9] | Potency [10] | Potency [11] | Potency [12] | Potency [13] | Potency [14] | Potency [15] | Potency [16] | Potency [17] | max response [19] 15.2% and 9.43% | outcome [20]
2.8% and 0.773%: max response [18]

Clc1nc(Cl)nc(Cl)n1
inactive: Potency [1] > 92 µM | activity change, negative = cytotoxicity [2] -4.85% | outcome [4] | outcome [5] | outcome [6] | Potency [7] | outcome [8] | Potency [9] | Potency [10] | Potency [11] | Potency [12] | Potency [13] | Potency [14] | Potency [15] | Potency [16] | Potency [17] | max response [19] 12.3% and -0.616% | outcome [20]
-2.29% and -4.83%: max response [18]
active: viability change, negative = cytotoxic [3] -96.5%

COC(=O)NC(=S)Nc1ccccc1NC(=S)NC(=O)OC
inactive: activity change, negative = cytotoxicity [2] -2.43% | outcome [4] | outcome [5] | outcome [6] | Potency [7] | outcome [8] | Potency [9] | Potency [10] | Potency [11] | Potency [12] | Potency [13] | Potency [14] | Potency [15] | Potency [16] | Potency [17] | max response [19] -8.67% and 3.08% | outcome [20]
3.84% and -2.84%: max response [18]

CCCCCCCC(=O)Cl
-7.27%: max response [18]
inactive: Potency [1] > 92 µM | activity change, negative = cytotoxicity [2] 1.92% | Potency [3] | outcome [4] | outcome [5] | outcome [6] | Potency [7] | outcome [8] | Potency [9] | Potency [10] | Potency [11] | Potency [12] | Potency [13] | Potency [14] | Potency [15] | Potency [16] | Potency [17] | max response [19] 17.7% | outcome [20]

CCCSC(=O)Cl
-2.55%: max response [18]
inactive: Potency [1] > 92 µM | activity change, negative = cytotoxicity [2] -16.5% | Potency [3] | outcome [4] | outcome [5] | outcome [6] | Potency [7] | outcome [8] | Potency [9] | Potency [10] | Potency [11] | Potency [12] | Potency [13] | Potency [14] | Potency [15] | Potency [16] | Potency [17] | max response [19] 25.6% | outcome [20]
